Assay outcomes deposited in PubChem by National Center for Advancing Translational Sciences (NCATS).
SW480 rerep: induces DNA re-replication in SW480 colon adenocarcinoma cells; SW480 DNA re-replication, Hoechst DNA content imaging, 48 h; Potency, µM (top dose mostly 46.1 µM), for the others: at the highest dose re-replication activation, most hits filed as activators; 1.8% of 340,000 active; note: % of control where 0% means no effect; nearly all actives have a fitted effect of over 55% in size
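250 cells/well; 23 nL cpd via pin tool; 48 hr, 37 C, 5% CO2; Hoechst 40 min; imager read of total nuclear intensity, ex 405/em 500-530 nm.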
KB-V1 cytotox: KB-V1 MDR subline cytotoxicity | 3.4% of 400,000 active | AID 1347076 | Potency, µM (top dose mostly 46.1 µM), actives largely listed as cytotoxic | KB-V1 MDR cells viability, CellTiter-Glo, 72 h; note: % is set by controls: 0 for no effect and ±100 for the full control effect; nearly all actives have a fitted effect of over 60% in size
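qHTS viability screen in drug-selected KB-V1 MDR cells: 72 h compound treatment at 37 degrees C, ATP luminescence end point.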
KB-3-1 tox: kills parental KB-3-1 adenocarcinoma cells | KB-3-1 viability, CellTiter-Glo ATP luminescence, 72 h | Potency, µM (series often up to 46.1 µM), most hits filed as cytotoxic | 1.4% of 400,000 active | AID 1347075; note: % is set by controls: 0 for no effect and ±100 for the full control effect; nearly all actives have a fitted effect of over 60% in size
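Luminescent ATP read-out (CellTiter-Glo) measures survival of drug-naive KB-3-1 cells after 72 h compound exposure at 37 °C. Titration series was screened from lowest to highest concentration, with DMSO vehicle plates as background controls.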
MCF10A rereplic: induces DNA re-replication in MCF 10a normal breast cells | 2.9% of 350,000 active | AID 624296 | MCF 10A DNA re-replication, Hoechst nuclear intensity, 48 h | Potency, µM (top dose mostly 46.1 µM), without a hit: top-dose activity, positive = re-replication, most hits filed as activators; note: % of control where 0% means no effect; nearly all actives have a fitted effect of over 50% in size
HT1080NT lethal: kills 2HG-producing HT-1080-NT fibrosarcoma cells; 1.6% of 360,000 active; AID 686970; Potency, µM (titrated, usually from 46.1 µM), for the others: at the top dose activity, negative = less viability, hits mostly cytotoxic; HT-1080-NT fibrosarcoma viability, CellTiter-Glo ATP luminescence, 48 h;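 note: NT is the 2HG producing partner of a matched IDH1 knockdown line; 0% = DMSO-treated cells and -100% = media-only wells without cells; nearly all actives have a fitted effect of over 55% in size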
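Luminescent CellTiter-Glo readout after 48 hours of compound exposure at 37 degrees C defined viability of HT-1080-NT cells. Activity was normalized to DMSO wells and cell-free media wells; concentration-response curves were fitted and assigned curve classes.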
HT1080 IDH1KD tx: kills HT-1080 cells with IDH1 knockdown. HT-1080 IDH1 knockdown viability, ATP luminescence, 48 h. Potency, µM (doses to about 46.1 µM), for inactives: at the top dose activity, negative = toxicity, usual class: cytotoxic. 2% of 360,000 active;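 note: 0% = DMSO wells and -100% = cell-free medium wells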
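% activity derives from luminescence (CellTiter-Glo), normalised to DMSO and no-cell wells. HT-1080-IDH1KD cells, 750/well, had 48 h compound exposure at 37 °C.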
An asterisk follows results filed as active; i = inactive; ? = inconclusive; nt = not tested or not shown; ! = not active in a repeat; [ ] = another dose, or the depositor's remark. This is a sample that favours compounds with a hit; in the whole collection about 8% have one here. Calls come from the whole dose curve; as a rule, active = well fitted curve in the direction sought with a large enough effect; inconclusive = small, poorly fitted or top-dose-only effect, or another doubt; inactive = no such curve, though single readings can be large; an effect the other way counts as inactive or inconclusive. Potency is the fitted concentration of half-maximal effect.

SMILES	SW480 rerep	KB-V1 cytotox	KB-3-1 tox	MCF10A rereplic	HT1080NT lethal	HT1080 IDH1KD tx
O=C(CSC1=Nc2ccccc2C2CC=NN12)NCc1ccco1 (stereo not given)	?	?	?	21µM*	?	7.3µM*
CCOC(=O)N1CCC2(CC1)OC(=O)C(C)=C2C(=O)NCc1cccc(OC)c1	nt	i	i	nt	nt	nt
CCOC(=O)Cc1c(C)nc2cc(-c3ccc(C(C)(C)C)cc3)nn2c1C	nt	i	i	nt	nt	nt
Cc1nonc1NC(=O)CSc1nc(C2CCCCC2)nc2ccccc12	8.2µM*	i	i	?	-18%	-14%
COc1cccc(CN2CC(C(=O)NCC3CCOCC3)CCC2=O)c1 (stereo not given)	-10%	i	i	-1%	19%	12%
Cc1nc(Nc2nc(CSc3ccc(Cl)cc3)cc(=O)[nH]2)nc2ccccc12	?	i	i	12%	18%	12%
CC(=O)c1ccc(Nc2nc(-c3sc(C)nc3C)cs2)cc1	nt	12µM*	?	nt	?	2.9µM*
N#CC1=C(N)OC2=C(CC/C2=C\c2ccccc2Cl)C1c1ccccc1Cl (stereo not given)	?	?	i	?	1%	4%
NC(=S)NN=C1CCCCCCCC1	-5%	i	18µM*	-7%	-2%	-1%
COc1cc(NC(=O)c2ccc(COc3ccccc3Br)o2)cc(OC)c1OC	10%	7.3µM*	i	?	0%	5%
CCCCn1c2ccc(C)cc2c2nnc(SCCN3CCCCC3)nc21	?	i	18µM*	4%	-11%	-13%
COCc1cc(C)nc2sc(C(=O)Nc3ccc(C(C)=O)cc3)c(N)c12	nt	?	i	nt	nt	nt
COc1cccc(Nc2nc(C(N)COCc3ccccc3)cs2)n1 (stereo not given)	nt	i	i	nt	18µM*	?
O=C(Nc1cccc(Cl)c1N1CCCC1)c1ccc([N+](=O)[O-])o1	?	?	?	?	-16%	2%
CN(C)CCNC(=O)c1cccc(-c2cnc3c(NC=O)cc(-c4ccc(S(C)(=O)=O)cc4)cn23)c1	nt	i	i	nt	5%	2%
Cc1ccc(NC(=O)/C=C/c2cccc(C(F)(F)F)c2)cc1	-2%	?	i	-2%	-15%	0%
O=C(CSc1nc2ccccc2nc1N1CCOCC1)N1CCN(c2ccccc2)CC1	-5%	i	?	-2%	-27%	-10%
CCOC(=O)c1nn(-c2cccc(OC)c2)c2nc(Nc3ccccc3)cc(=O)n12	23µM*	i	i	?	-9%	-27%
Cc1cc(C)c(S(=O)(=O)Nc2cc(SCC(=O)O)c(O)c3ccccc23)cc1C	?	?	?	?	-19%	21µM*
COCc1cc(=O)[nH]c(Nc2nc3ccc(C)cc3o2)n1	?	?	21µM*	?	4%	?
O=[N+]([O-])c1ccc(NN=Cc2cccc(O)c2)nc1	?	i	i	16µM*	-15%	-28%
CN1CCN(C(=O)/C(=C\c2ccccc2)c2ccccc2)CC1	17%	i	i	-8%	-3%	-10%
Clc1ncnc2scc(-c3ccccc3)c12	1%	i	i	0%	0%	8%
CCOC(=O)C1CCCN(C(=O)c2ccccc2NC(=O)c2nsc3ccccc23)C1 (stereo not given)	nt	i	i	nt	nt	nt
Cn1cnc([N+](=O)[O-])c1Sc1nc(N)nc2c1ncn2C1CC(O)C(CO)O1 (stereo not given)	7.3µM*	5.2µM*	3.7µM*	2.1µM*	2.3µM*	1.3µM*
SMILES	SW480 rerep	KB-V1 cytotox	KB-3-1 tox	MCF10A rereplic	HT1080NT lethal	HT1080 IDH1KD tx
COc1ccccc1C(=O)Nc1ccc2c(c1)OCO2	-8%	i	i	-7%	-7%	-24%
Oc1ccc(C2=NNC(=NCc3ccc4c(c3)OCO4)SC2)c(O)c1	15µM*	7.3µM*	2.6µM*	12µM*	21µM*	?
Cn1c(CSc2ccccc2)c(C#N)c2ccccc21	-4%	16µM*	i	-5%	-2%	-26%
COCc1cc(C)nc(SCC(=O)Nc2nc(C)cs2)c1C#N	?	i	?	16µM*	?	3%
COc1ccc(C(=O)/C(C#N)=N/Nc2ccccc2[N+](=O)[O-])cc1	5.8µM*	i	?	1.8µM*	2.6µM*	2.3µM*
COC(=O)CC(c1ccc(F)cc1)n1c(C)ccc1C (stereo not given)	9%[1.84 µM]	i	i	23µM*	-14%	-14%
Cc1ccc(C2c3[nH]c4ccccc4c3C[C@H]3C(=O)N(c4ccccc4C(=O)NCCCN4CCOCC4)C(=O)N23)cc1 (stereo not given in full)	24%	i	i	?	?	29µM*
Cc1ccc(CCNC(=O)CCCn2c(=O)c3ccccc3n(Cc3ccccc3C#N)c2=O)cc1	nt	i	i	nt	nt	nt
CCc1nc2c(OCC3COc4ccccc4O3)cccn2c1N(C)C(=O)c1ccc(OC)cc1 (stereo not given)	nt	i	i	nt	23%	22%
CC(C)N1C(=O)c2ccccc2C1C(=O)NC1CCCCCC1 (stereo not given)	1%	i	i	-1%	0%[9.24 µM]	2%
Cc1c(CN(C)Cc2cn(C)nc2-c2ccccc2F)[nH]c2ccccc12	?	i	i	18µM*	?	?
COc1ccc(-n2c(-c3ccc(Cl)cc3)c[n+]3c2CCCCC3)cc1	-29%	i	i	-6%	?	?
Cc1ccc(-n2cc(CNCCN3CCOC3=O)c(-c3ccc(F)cc3)n2)cc1	-11%	?	i	15%	-20%	-23%
Cc1ccc(S(=O)(=O)N2CCN(C(=O)c3cccs3)CC2)c(C)c1	4.1µM*	?	i	3%	-1%	-2%
Cc1ccc(-c2csc3n[nH]c(=S)n23)cc1	3%	12µM*!	?	1%	-1%	1%
CCCCn1c2ccc(F)cc2c2nnc(SCCN3CCCCC3)nc21	-9%	i	?	9%	7%	1%
Cc1ccccc1OCC(=O)Nc1ccc(C(=O)OCc2cc(=O)n3ccsc3n2)cc1	nt	?	i	nt	nt	nt
CCCN(C(=O)CCc1nc(-c2ccc(C)cc2)no1)c1ccc(OCC)cc1	nt	i	i	nt	nt	nt
